Data as given in PubChem BioAssay (NCATS).
Inconclusive results are not listed. Calls of active or inactive are those of the source. Unless noted, the call rests on the fitted dose curve; in most records, active means well fitted curve in the direction sought with a large enough effect; inconclusive means small, poorly fitted or top-dose-only effect, or another doubt; inactive means no such curve, though single readings can be large; an effect the other way counts as inactive or inconclusive.

Assays:
[1] = NS1 protein of Zika virus - qHTS assay to identify small molecule inhibitors in human HEK 293 cells (AID 1347053); further: series mostly up to about 46 µM; nearly all actives have a fitted effect of over 55% in size
In short: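 HEK 293; 20 h pre-culture, 37 C/5% CO2; cpd 1 h pre-infection; ZIKV MR766, MOI = 0.5, 24 h, 37 C; TR-FRET NS1 readout (two anti-NS1 Abs); norm. to no-virus vs infected.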

[2] = qHTS for Inhibitors of the Functional Ribonucleoprotein Complex (vRNP) of Lassa (LASV) Arenavirus: LASV Primary Screen - GLuc reporter signal (AID 1347082; calls by dose curve; tested in HEK293 reporter line; further: series mostly up to about 57 µM; nearly all actives have a fitted effect of over 60% in size)
[3] = qHTS for Inhibitors of the Functional Ribonucleoprotein Complex (vRNP) of Lassa (LASV) Arenavirus: Viability assay - alamar blue signal for LASV Primary Screen (AID 1347083; calls by dose curve; tested in HEK293 reporter line; further: series mostly up to about 57 µM; nearly all actives have a fitted effect of over 80% in size)
[4] = qHTS for Inhibitors of the Functional Ribonucleoprotein Complex (vRNP) of Lymphocytic Choriomeningitis Arenaviruses (LCMV): Viability assay - alamar blue signal for LCMV Primary Screen (AID 1347085; calls by dose curve; tested in HEK293 reporter line; further: series mostly up to about 57 µM; nearly all actives have a fitted effect of over 80% in size)
[5] = molecular target: Nucleoprotein (Lymphocytic choriomeningitis virus (strain Armstrong)) (UniProt P09992); test: qHTS for Inhibitors of the Functional Ribonucleoprotein Complex (vRNP) of Lymphocytic Choriomeningitis Arenaviruses (LCMV): LCMV Primary Screen - GLuc reporter signal (AID 1347086; calls by dose curve; further: series mostly up to about 57 µM; nearly all actives have a fitted effect of over 70% in size)
Chain of Nucleoprotein (Lymphocytic choriomeningitis virus (strain Armstrong)) (P09992 whole entry, looked up): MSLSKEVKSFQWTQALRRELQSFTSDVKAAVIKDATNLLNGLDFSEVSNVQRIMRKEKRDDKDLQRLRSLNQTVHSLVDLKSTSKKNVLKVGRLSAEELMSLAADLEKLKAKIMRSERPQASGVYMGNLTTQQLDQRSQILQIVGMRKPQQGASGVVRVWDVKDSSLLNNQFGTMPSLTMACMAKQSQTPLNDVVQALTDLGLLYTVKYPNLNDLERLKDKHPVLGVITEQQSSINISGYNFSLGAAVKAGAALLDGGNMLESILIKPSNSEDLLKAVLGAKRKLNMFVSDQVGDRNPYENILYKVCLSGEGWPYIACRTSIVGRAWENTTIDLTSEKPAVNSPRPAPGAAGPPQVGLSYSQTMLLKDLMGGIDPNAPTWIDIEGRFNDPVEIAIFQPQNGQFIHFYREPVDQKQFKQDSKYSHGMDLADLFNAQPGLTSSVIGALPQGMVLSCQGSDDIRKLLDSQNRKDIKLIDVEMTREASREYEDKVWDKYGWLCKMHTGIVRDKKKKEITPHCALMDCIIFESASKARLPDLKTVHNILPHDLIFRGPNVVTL

[6] = qHTS of pediatric cancer cell lines to identify multiple opportunities for drug repurposing: Primary screen for TC32 cells (AID 1347089); further: nearly all actives have a fitted effect of over 60% in size
In short: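 In the primary qHTS, MIPE compounds were tested at 11 concentrations (0.78 nM to 46 µM) and NPC compounds at 8 (0.59 nM to 46 µM) on TC32 cells for 48 h. CellTiter-Glo luminescence gave viability.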

[7] = qHTS of pediatric cancer cell lines to identify multiple opportunities for drug repurposing: Primary screen for DAOY cells (AID 1347090); further: series mostly up to about 46 µM; nearly all actives have a fitted effect of over 55% in size
In short: (§1)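 Eight- or eleven-point concentration series, 48 h treatment at 37 degrees C in growth media; readout CellTiter-Glo luminescence. Potency and efficacy were taken from the concentration-response curves.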

[8] = qHTS of pediatric cancer cell lines to identify multiple opportunities for drug repurposing: Primary screen for SJ-GBM2 cells (AID 1347091)
In short: as §1

[9] = qHTS of pediatric cancer cell lines to identify multiple opportunities for drug repurposing: Primary screen for A673 cells (AID 1347092); further: nearly all actives have a fitted effect of over 45% in size
In short: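 48 h compound exposure, A673, 500-1,000 cells/well, 37 degrees C/5% CO2. MIPE: 11-point, 0.78 nM-46 µM; NPC: 8-point, 0.59 nM-46 µM (final). Readout CellTiter-Glo luminescence after 15 min RT.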

[10] = qHTS of pediatric cancer cell lines to identify multiple opportunities for drug repurposing: Primary screen for SK-N-MC cells (AID 1347093); further: series mostly up to about 46 µM
In short: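 Metabolically active cells were quantified by ATP-dependent luminescence (CellTiter-Glo, 15 min at room temperature) following 48 h treatment. Cells had been plated at 500-1,000 per well and settled for 5 h beforehand.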

[11] = P-glycoprotein substrates identified in KB-8-5-11 adenocarcinoma cell line, qHTS therapeutic library screen (AID 1346987); further: series mostly up to about 44 µM; nearly all actives have a fitted effect of over 65% in size
In short: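 P-gp-mediated resistance screen: KB-8-5-11 cells treated 72 h with compounds in dose-response. CellTiter-Glo viability.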

Measured: Potency

Clc1ccccc1N1CCNCC1
not listed: [11]
inactive: all other assays above

COC1CC(=C(c2cccs2)c2cccs2)C[N+](C)(C)C1 (centres undefined)
not listed: [1] | [7] | [9] | [10]
inactive: all other assays above

COP(=S)(OC)Oc1cc(Cl)c(Cl)cc1Cl
not listed: [1] | [10]
inactive: all other assays above

Clc1cccc(SC2CCNCC2)n1
not listed: [10] | [11]
inactive: all other assays above

CN1CC[C@]23c4c5ccc(O)c4O[C@H]2[C@@H](O)CC[C@H]3[C@H]1C5
not listed: [1]
inactive: all other assays above

COc1cccc([C@@]2(O)CCCC[C@@H]2CN(C)C)c1
not listed: [1]
inactive: all other assays above

C[C@]12CC[C@H]3[C@@H](CCC4=CC(=O)CC[C@@H]43)[C@@H]1CC[C@@H]2OC(=O)CCC1CCCCC1
not listed: [8] | [10] | [11]
inactive: all other assays above

CCCOC(=O)c1cncn1C(C)c1ccccc1 (centres undefined)
not listed: [10] | [11]
inactive: all other assays above

C[C@]12CCC(=O)C=C1CC[C@@H]1[C@@H]2CC[C@]2(C)C(=O)CC[C@@H]12
not listed: [7] | [11]
inactive: all other assays above

CC(C)c1c(CN(C)C(C)Cc2ccccc2)n(C)n(-c2ccccc2)c1=O (centres undefined)
not listed: [8] | [11]
inactive: all other assays above

O=c1[nH]c2ccccc2n1C1CCNCC1
not listed: [10] | [11]
inactive: all other assays above
